The nature of test [1]: Caspase-3/7 induction in HepG2 cells by small molecules, qHTS assay (AID 1346978). Note: nearly all actives have a fitted effect of over 15% in size. The essentials: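 Wild-type HepG2 cells, 2,000/well, settled 5 hr at 37 C and 5% CO2, then compound-treated for 17 hr; caspase-3/7 activity read by luminescent Caspase-Glo 3/7 after 30 min at room temperature.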
(In general: Quantitative high-throughput screening tests each substance at several concentrations.)

Test [2] can be described thus: Caspase-3/7 induction in CHO-K1 cells by small molecules, qHTS cell viability counter screen (AID 1346979). Note: nearly all actives have a fitted effect of over 35% in size. Note: potency is the fitted concentration of half-maximal effect. In outline: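 CellTiter-Fluor viability check, qHTS format: wild-type CHO-K1, 16hr compound treatment, 1hr reagent incubation, fluorescence read.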
Test [3] can be described thus: Caspase-3/7 induction in CHO-K1 cells by small molecules, qHTS assay (AID 1346980). Note: nearly all actives have a fitted effect of over 15% in size. In outline: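 Wild-type CHO-K1 cells exposed to compounds for 17hr at 37 C, 5% CO2. Caspase-3/7 activity then measured by Caspase-Glo 3/7 luminescence after 30min at room temperature.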
Test [4] can be described thus: Caspase-3/7 induction in HepG2 cells by small molecules, qHTS cell viability counter screen (AID 1346981). Note: nearly all actives have a fitted effect of over 30% in size. Note: potency is the fitted concentration of half-maximal effect. The essentials: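 The parent HepG2 line is plated at 2,000 cells per well and rested 5 hr before compound pinning from DMSO stocks. Following a 16-hr treatment at 37 C, a fluorogenic live-cell substrate (CellTiter-Fluor) reports viability after 1 hr.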
In test [5] the target is Nuclear receptor subfamily 1 group I member 2 (Homo sapiens) (UniProt O75469). Description: Human pregnane X receptor (PXR) small molecule agonists, qHTS assay (AID 1346982). Note: nearly all actives have a fitted effect of over 35% in size. Note: potency is the fitted concentration of half-maximal effect. The essentials: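 After plating in 5% charcoal-stripped FBS and a 5 hr rest, PXR-Luc HepG2 cells received compounds in DMSO. Following 24 hr at 37 C, ONE-Glo was added and light output read.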
Nuclear receptor subfamily 1 group I member 2 (Homo sapiens), sequence (O75469 whole entry, looked up): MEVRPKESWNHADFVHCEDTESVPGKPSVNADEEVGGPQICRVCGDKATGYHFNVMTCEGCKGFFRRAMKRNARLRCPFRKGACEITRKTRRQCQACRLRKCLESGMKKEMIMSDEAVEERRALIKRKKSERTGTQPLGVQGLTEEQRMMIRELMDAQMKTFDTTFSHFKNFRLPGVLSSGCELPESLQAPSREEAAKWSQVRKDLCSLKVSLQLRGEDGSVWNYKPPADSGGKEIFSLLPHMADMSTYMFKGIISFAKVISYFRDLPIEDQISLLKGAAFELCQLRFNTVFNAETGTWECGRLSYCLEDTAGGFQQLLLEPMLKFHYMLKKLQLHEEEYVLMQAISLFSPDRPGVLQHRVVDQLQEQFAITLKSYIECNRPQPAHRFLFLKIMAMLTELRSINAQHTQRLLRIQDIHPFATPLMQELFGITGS
The target in test [6] is Acetylcholinesterase (Homo sapiens) (UniProt P22303). Description: Acetylcholinesterase (AChE) small molecule antagonists: colormetric cell-based qHTS assay (AID 1347395; calls by dose curve; note: nearly all actives have a fitted effect of over 30% in size; note: potency is the fitted concentration of half-maximal effect). The essentials: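 AChE inhibition read colorimetrically via DTNB–thiocholine in SH-SY5Y cells. Compound 30 min, substrate 90 min, both 37 C.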
Acetylcholinesterase (Homo sapiens), sequence (P22303 whole entry, looked up): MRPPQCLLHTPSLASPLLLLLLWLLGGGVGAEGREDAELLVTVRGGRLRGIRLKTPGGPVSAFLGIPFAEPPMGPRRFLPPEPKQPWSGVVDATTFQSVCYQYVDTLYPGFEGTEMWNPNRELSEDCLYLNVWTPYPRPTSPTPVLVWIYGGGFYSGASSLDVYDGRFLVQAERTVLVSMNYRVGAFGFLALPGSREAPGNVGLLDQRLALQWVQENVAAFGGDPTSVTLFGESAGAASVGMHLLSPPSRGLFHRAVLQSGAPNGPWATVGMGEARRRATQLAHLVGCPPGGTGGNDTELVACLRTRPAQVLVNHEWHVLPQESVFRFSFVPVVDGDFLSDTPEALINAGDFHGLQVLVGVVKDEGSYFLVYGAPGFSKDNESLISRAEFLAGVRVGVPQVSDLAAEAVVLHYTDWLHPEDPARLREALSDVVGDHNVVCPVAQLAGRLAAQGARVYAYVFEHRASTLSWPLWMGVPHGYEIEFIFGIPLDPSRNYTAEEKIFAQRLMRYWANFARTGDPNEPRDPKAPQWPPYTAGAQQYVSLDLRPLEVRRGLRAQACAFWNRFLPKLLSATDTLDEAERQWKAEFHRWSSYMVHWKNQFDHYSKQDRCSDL
Test [7] has the same target. Kind of test: Acetylcholinesterase (AChE) small molecule antagonists: enzyme-based qHTS assay (AID 1347397; calls by dose curve; note: nearly all actives have a fitted effect of over 55% in size). As to conditions: Potency: AChE enzyme activity inhibition. The essentials: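 In this quantitative HTS, compounds from the Tox21 10K collection were preincubated 30 min at ambient temperature with recombinant human AChE dispensed at 50 mU/mL. Hydrolysis of acetylthiocholine was then followed for 10 min by DTNB colour development.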

Test [8] has the same target. Description: Acetylcholinesterase (AChE) small molecule antagonists: fluorescence cell-based qHTS assay (AID 1347398; calls by dose curve; note: nearly all actives have a fitted effect of over 50% in size; note: potency is the fitted concentration of half-maximal effect). Conditions: Potency: AChE activity. The essentials:
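Cells (SH-SY5Y) attached overnight, were dosed with compound or DMSO vehicle for 30 min at 37 C, and then incubated 40 min at room temperature with acetylthiocholine and Thiolite Green; green fluorescence indexed AChE activity.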

The target is the same in test [9]. Kind of test: Acetylcholinesterase (AChE) small molecule antagonists: enzyme-based qHTS assay with human liver microsomes (AID 1347399; calls by dose curve; note: nearly all actives have a fitted effect of over 60% in size). As to conditions: Potency: qHTS inhibition. In outline:
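Recombinant human AChE (50 mU/mL in the enzyme mix) and human liver microsomes (0.25 mg/mL final) were preincubated with compound and NADPH (0.25 mg/mL final) for 30 min at 37 C. Acetylthiocholine/DTNB was then added; thiocholine was read colorimetrically after 10 min at room temperature.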

Test [10] deals with Cytochrome P450 2C19 (Homo sapiens) (UniProt P33261). Description: Cytochrome P450 Family 2 Subfamily C Member 19 (CYP2C19) small molecule antagonists: luciferase reporter qHTS assay (AID 1671197). Note: nearly all actives have a fitted effect of over 65% in size. Note: potency is the fitted concentration of half-maximal effect. In outline:
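Light output is proportional to CYP2C19 activity: proluciferin substrate is converted to luciferin, then detected by a luciferin detection reagent that also stops the 1 h, 37C NADPH-driven reaction. Ketoconazole serves as positive control.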

Test [11] deals with Cytochrome P450 2C9 (Homo sapiens) (UniProt P11712). Kind of test: Cytochrome P450 Family 2 Subfamily C Member 9 (CYP2C9) small molecule antagonists: luciferase reporter qHTS assay (AID 1671198). Note: nearly all actives have a fitted effect of over 50% in size. Note: potency is the fitted concentration of half-maximal effect. The essentials:
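P450-Glo proluciferin substrate with CYP2C9 enzyme; 10 min RT preincubation, then NADPH regeneration 1 h at 37C; luciferin detection reagent 20 min RT, luminescence in relative luminescence units.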

Test [12] has as its target Cytochrome P450 1A2 (Homo sapiens) (UniProt P05177). Description: Cytochrome P450 Family 1 Subfamily A Member 2 (CYP1A2) small molecule antagonists: luciferase reporter qHTS assay (AID 1671199). Note: nearly all actives have a fitted effect of over 50% in size. Note: potency is the fitted concentration of half-maximal effect. The essentials: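 Quantitative high-throughput format using the P450-Glo CYP1A2 system. Reaction initiated by NADPH regeneration solution, 1 h at room temperature, then stopped with detection reagent; luminescence measured 20 min later.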

The target in test [13] is Voltage-gated inwardly rectifying potassium channel KCNH2 (Homo sapiens) (UniProt Q12809). Kind of test: Human Ether-a-go-go-Related Gene (hERG) channel small molecule antagonists: fluorescence cell-based qHTS assay (AID 1671200). Note: nearly all actives have a fitted effect of over 50% in size. Note: potency is the fitted concentration of half-maximal effect. In outline: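 Kinetic two-minute fluorescence traces, sampled at 1 s, were collected following thallium stimulus of U2OS cells (1000 per well) that had been cultured overnight at 37 C and loaded with FluxOR II.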
Voltage-gated inwardly rectifying potassium channel KCNH2 (Homo sapiens), sequence (Q12809 whole entry, looked up): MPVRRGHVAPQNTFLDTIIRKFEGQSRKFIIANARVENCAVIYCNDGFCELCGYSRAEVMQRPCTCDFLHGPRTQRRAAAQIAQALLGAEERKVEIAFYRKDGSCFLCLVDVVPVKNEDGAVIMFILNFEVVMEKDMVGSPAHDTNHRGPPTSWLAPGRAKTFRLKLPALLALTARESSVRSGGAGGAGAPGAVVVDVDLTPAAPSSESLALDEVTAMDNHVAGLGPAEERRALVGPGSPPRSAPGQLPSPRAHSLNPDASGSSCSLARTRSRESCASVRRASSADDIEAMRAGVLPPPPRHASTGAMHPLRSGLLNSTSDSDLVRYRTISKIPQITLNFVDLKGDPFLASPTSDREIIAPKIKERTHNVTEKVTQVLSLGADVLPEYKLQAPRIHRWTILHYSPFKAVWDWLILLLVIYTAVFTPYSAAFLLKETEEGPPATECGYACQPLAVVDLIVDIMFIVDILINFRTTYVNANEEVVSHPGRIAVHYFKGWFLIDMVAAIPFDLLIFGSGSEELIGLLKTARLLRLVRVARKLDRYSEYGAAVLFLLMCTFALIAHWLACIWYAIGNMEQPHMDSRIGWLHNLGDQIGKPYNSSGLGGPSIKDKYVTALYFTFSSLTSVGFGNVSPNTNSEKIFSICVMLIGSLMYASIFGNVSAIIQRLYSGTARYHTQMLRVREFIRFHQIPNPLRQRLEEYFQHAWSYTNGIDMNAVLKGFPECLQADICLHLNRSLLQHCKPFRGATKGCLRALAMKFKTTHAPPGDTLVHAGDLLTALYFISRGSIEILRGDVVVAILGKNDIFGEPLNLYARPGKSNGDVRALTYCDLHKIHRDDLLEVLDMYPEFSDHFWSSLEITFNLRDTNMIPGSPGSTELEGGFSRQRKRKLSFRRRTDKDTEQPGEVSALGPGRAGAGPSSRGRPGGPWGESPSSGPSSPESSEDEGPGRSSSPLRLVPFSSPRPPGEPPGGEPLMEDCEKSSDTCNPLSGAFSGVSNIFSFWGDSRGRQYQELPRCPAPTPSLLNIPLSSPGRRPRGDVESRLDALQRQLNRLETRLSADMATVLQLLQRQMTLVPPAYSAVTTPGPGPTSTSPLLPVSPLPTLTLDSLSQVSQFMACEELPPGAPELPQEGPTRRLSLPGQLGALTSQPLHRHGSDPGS

For test [14], the target named is Cytochrome P450 3A4 (Homo sapiens) (UniProt P08684). Description: Cytochrome P450 Family 3 Subfamily A Member 4 (CYP3A4) small molecule antagonists: luciferase reporter qHTS assay (AID 1671201). Note: nearly all actives have a fitted effect of over 50% in size. Note: potency is the fitted concentration of half-maximal effect. The essentials:
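Proluciferin-to-luciferin conversion by CYP3A4, NADPH-regenerated, 1 h RT; luminescence read as RLU. Ketoconazole as control.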

Test [15] has as its target Cytochrome P450 2D6 (Homo sapiens) (UniProt P10635). Kind of test: Cytochrome P450 Family 2 Subfamily D Member 6 (CYP2D6) small molecule antagonists: luciferase reporter qHTS assay (AID 1671196). In outline: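 Quantitative HTS of Tox21 chemicals against CYP2D6 using a luminescent proluciferin substrate. After NADPH addition, 1 h room-temperature reaction; luminescence recorded 20 min post detection reagent.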

Structures are written as SMILES. Values joined by “and” are separate entries in the source; they are usually repeats but may differ in a detail not shown here. Equal entries are not always repeated. Values without a mark were called inactive. Records with an inconclusive call do not appear. Active and inactive are the calls of the source. Unless noted, calls come from the whole dose curve; as a rule, active = well fitted curve in the direction sought with a large enough effect in the repeat runs; inconclusive = weak or mixed curves; inactive = no such curve, though single readings can be large; an effect the other way counts as inactive or inconclusive.

Cytochrome P450 2C19 (Homo sapiens), sequence (P33261 whole entry, looked up): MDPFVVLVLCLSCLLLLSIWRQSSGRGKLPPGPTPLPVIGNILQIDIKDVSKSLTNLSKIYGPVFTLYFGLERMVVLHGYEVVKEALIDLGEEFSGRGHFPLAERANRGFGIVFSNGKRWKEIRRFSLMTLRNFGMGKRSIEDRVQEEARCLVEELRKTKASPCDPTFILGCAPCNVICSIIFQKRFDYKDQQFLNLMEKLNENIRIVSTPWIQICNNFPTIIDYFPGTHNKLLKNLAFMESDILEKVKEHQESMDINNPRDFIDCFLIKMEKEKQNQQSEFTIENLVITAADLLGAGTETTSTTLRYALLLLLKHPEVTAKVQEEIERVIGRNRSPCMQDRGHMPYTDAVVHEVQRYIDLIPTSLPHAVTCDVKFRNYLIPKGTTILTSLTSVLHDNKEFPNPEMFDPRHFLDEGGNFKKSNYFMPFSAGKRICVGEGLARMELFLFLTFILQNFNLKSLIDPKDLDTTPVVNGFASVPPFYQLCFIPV
Cytochrome P450 3A4 (Homo sapiens), sequence (P08684 whole entry, looked up): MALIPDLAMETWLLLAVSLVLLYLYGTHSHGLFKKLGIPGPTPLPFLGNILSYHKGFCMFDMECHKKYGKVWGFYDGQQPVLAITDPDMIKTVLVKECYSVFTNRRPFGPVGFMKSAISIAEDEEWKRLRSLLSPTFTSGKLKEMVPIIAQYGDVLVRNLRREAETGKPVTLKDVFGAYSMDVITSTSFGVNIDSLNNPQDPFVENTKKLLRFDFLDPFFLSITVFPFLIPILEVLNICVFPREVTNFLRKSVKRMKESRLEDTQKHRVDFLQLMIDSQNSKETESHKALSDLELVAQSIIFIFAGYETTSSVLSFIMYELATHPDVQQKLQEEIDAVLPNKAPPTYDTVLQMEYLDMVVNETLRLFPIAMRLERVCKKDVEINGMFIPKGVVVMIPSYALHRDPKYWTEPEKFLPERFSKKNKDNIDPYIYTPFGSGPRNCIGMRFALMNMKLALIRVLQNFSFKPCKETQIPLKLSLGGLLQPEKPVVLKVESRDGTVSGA
Cytochrome P450 1A2 (Homo sapiens), sequence (P05177 whole entry, looked up): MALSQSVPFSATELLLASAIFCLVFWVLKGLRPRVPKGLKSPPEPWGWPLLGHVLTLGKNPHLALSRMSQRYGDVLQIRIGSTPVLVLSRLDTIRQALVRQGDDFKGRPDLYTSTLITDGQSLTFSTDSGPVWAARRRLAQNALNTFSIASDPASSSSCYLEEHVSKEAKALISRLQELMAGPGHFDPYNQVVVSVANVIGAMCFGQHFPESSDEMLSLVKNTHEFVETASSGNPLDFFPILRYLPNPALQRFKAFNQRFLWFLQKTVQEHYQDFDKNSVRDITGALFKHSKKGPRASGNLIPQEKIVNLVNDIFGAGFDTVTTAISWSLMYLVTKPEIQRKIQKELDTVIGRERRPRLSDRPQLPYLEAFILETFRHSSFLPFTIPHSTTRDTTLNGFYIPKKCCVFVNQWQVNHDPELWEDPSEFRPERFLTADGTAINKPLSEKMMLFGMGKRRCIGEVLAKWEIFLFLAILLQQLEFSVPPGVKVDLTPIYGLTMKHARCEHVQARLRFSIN
Cytochrome P450 2D6 (Homo sapiens), sequence (P10635 whole entry, looked up): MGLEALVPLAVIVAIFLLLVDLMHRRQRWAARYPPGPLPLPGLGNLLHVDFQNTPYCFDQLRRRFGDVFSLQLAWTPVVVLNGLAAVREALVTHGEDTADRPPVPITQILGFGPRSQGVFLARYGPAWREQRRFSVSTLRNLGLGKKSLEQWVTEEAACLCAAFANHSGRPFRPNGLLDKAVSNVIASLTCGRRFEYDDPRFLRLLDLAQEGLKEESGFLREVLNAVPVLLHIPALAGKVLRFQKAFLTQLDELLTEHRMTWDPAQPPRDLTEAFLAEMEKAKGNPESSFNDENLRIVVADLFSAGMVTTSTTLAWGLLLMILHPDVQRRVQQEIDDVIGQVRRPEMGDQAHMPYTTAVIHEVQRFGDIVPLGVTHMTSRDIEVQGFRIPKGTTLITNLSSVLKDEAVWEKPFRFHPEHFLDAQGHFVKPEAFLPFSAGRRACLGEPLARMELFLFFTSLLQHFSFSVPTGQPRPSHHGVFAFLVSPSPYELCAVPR
Cytochrome P450 2C9 (Homo sapiens), sequence (P11712 whole entry, looked up): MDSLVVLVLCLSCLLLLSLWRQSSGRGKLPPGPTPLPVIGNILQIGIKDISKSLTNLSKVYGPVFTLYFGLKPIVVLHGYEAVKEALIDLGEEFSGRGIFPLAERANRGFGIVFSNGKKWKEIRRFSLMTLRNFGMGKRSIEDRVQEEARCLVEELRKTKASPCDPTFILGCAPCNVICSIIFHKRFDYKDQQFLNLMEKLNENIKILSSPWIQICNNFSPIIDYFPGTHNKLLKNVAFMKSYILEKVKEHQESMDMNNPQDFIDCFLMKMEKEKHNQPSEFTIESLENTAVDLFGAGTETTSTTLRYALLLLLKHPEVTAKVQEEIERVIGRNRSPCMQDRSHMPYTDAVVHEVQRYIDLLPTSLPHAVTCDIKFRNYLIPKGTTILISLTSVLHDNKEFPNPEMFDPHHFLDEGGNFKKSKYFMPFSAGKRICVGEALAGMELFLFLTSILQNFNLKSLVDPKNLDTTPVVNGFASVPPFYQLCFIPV

Regarding `O=S1(=O)OCC2C(CO1)C1(Cl)C(Cl)=C(Cl)C2(Cl)C1(Cl)Cl` (stereo not drawn), the Potency result in test [1], in test [3], in test [4], in test [6], in test [7] and in test [8] was “inactive” in each case. The Potency result in [9] is “inactive”. Also, the Potency in [2] was 48.6 µM (active); in test [5], 21.7 µM (active); in test [10] it was 1.59 µM (active); in [11] it was 15.9 µM (active); in test [12], 31.7 µM (active); in [13], 17.4 µM (active). Also, the Potency in [14] was 0.224 µM (active).
Turning to `NC1CCC(CC2CCC(N)CC2)CC1` (stereo not drawn), the Potency result in test [1], in [2], in [3], in test [4], in [5] and in test [6] was “inactive” each time. Further, the Potency result in test [7], in [8], in [9], in [12] and in test [13] was “inactive” in each case. Besides, the Potency in [15] was 35 µM (active); in [14], 11.1 µM (active).
Consider `[Cl][Hg][c]1ccccc1`, for which the Potency entry in test [1], in test [3], in test [5], in test [6], in test [7] and in test [9] was “inactive” in each case. Besides, the Potency in test [2] is 0.486 µM (active); in [4] it was 12.2 µM (active); in test [15], 0.796 µM (active); in test [10] it was 5.03 µM (active); in test [11] it was 3.99 µM (active); in test [12], 28.3 µM (active). The Potency in test [13] is 17.4 µM (active); in test [14] it was 8.94 µM (active).
As for `Cc1cc2c3c(c1)C(c1ccccc1)=N[C@@H](NC(=O)c1ccncc1)C(=O)N3CC2`, the Potency result in [1], in test [2], in [3], in test [4], in test [6] and in test [7] was “inactive” each time. The Potency result in [8] and in [9] was “inactive” in each case. Moreover, the Potency in [5] was 13.7 µM (active); in test [15] it was 39.9 µM (active); in test [11], 31.7 µM (active); in test [14], 1.12 µM (active).
For `[O]=[Cr][O][Cr]=[O]`, the Potency entry in test [1], in test [2], in test [3], in [4], in [5] and in test [6] was “inactive” each time. For the same compound, the Potency result in test [7], in test [8], in test [9], in [11], in [13] and in test [14] was “inactive” each time. In addition, the Potency in [15] is 2.58 µM (active).
On to `CCCCN(CCCC)C(=S)S`, for which the Potency entry in test [1], in test [2], in test [3], in [4], in test [6] and in test [8] was “inactive” each time. Further, the Potency entry in test [9] and in test [10] was “inactive” in each case. For the same compound, the results for the Potency in test [5] and in [15] were 24.3 µM (active) and 1.59 µM (active), respectively.
For `CC(=O)O.CC(=O)O.CC(=O)O.CC(=O)O.CC(=O)O.CC(=O)O.CC(=O)O.O.O.[Cr].[Cr].[Cr]`, the Potency entry in test [1], in test [2], in test [3], in test [4] and in [13] was “inactive” each time.
`CN1C2CCC(C)(C)C1CC(OC(=O)C(O)(c1cccs1)c1cccs1)C2` (stereo not drawn): the Potency entry in test [1], in test [2], in [3], in [4], in test [6] and in test [7] was “inactive” in each case. For the same compound, the Potency result in test [8], in test [9], in test [10], in test [11] and in [12] was “inactive” throughout. Besides, in test [14], the Potency was 0.219 µM (active).
For `CC(Cl)CCl` (stereo not drawn), the Potency entry in [1], in [2], in [3], in test [4], in test [5] and in test [6] was “inactive” each time. In addition, the Potency entry in [8], in test [9], in test [11], in [12], in test [13] and in [14] was “inactive” in each case. Further, the Potency in test [10] is 70.8 µM (active).
As to `CCn1cc[n+](C)c1` (tested in a mixture with another compound), the Potency entry in test [1], in [2], in [3], in [4], in test [5] and in test [11] was “inactive” in each case. In addition, the Potency result in test [12], in test [13] and in test [14] was “inactive” each time.
Consider `Nc1c(Cl)c(Cl)c(Cl)c(Cl)c1Cl`, for which the Potency result in test [1], in test [2], in test [3], in [4], in test [6] and in test [7] was “inactive” in each case. Also, the Potency result in test [8], in test [9], in test [11] and in [13] was “inactive” in each case.
Turning to `CCN(CC)C(=O)N[C@@H]1C=C2c3cccc4[nH]cc(c34)C[C@@H]2N(C)C1`, the Potency entry in test [1], in test [2], in test [3], in test [4], in test [7] and in test [9] was “inactive” in each case.
For `O=C1C(Cl)=C(Cl)C(=O)C(Cl)=C1Cl`, the Potency entry in test [1], in test [3] and in [7] was “inactive” in each case. In addition, the Potency in test [2] is 24.2 µM (active) and 24.3 µM (active); in [4], 54.3 µM (active); in [5] it was 60.9 µM (active) and 61.1 µM (active); in test [8] it was 35.5 µM (active) and 63.3 µM (active); in test [15], 31.6 µM (active) and 25.2 µM (active); in test [10], 7.94 µM (active) and 11.2 µM (active). In addition, the Potency was 5.01 µM (active) and 8.94 µM (active) in test [11]; 35.6 µM (active) in [12]; 34.7 µM (active) in test [13]; 22.4 µM (active) in test [14].
Take `CNC(=O)O/N=C(\C)C(C)S(C)(=O)=O` (stereo not drawn): the Potency result in test [1], in test [2], in test [3], in test [4], in test [9] and in [10] was “inactive” each time. Besides, the Potency entry in [11], in test [12], in [13] and in test [14] was “inactive” throughout. Also, the Potency in test [6] was 355 µM (active); in test [8], 447 µM (active).
For the compound `[Cl-].[Cl-].[Cl-].[Yb+3]`, the Potency entry in test [1], in [2], in test [3], in [4] and in test [13] was “inactive” throughout.
With `CCCN`, the Potency entry in [1], in test [2], in test [3], in test [4], in [5] and in [6] was “inactive” in each case. For the same compound, the Potency result in test [8], in [9], in [10], in [11], in [13] and in test [14] was “inactive” in each case.

Values taken from PubChem BioAssay (Tox21).
